Screening results from PubChem BioAssay.
An excerpt weighted towards active compounds, which were near 9.4% of everything screened.
NPC1 prom act: activates the NPC1 promoter | Huh7 NPC1 promoter luciferase reporter, 24 h | Potency, µM (series often up to 9.22 µM), usual class: activators | 2.4% of 320,000 active | AID 485313; further: nearly all actives have a fitted effect of over 60% in size
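Luminescence read-out of NPC1 promoter-driven luciferase in stably transfected Huh7 cells; compounds delivered in DMSO and left 24 h at 37C, 5% CO2, qHTS titration format.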
ELG1 genotox: genotoxicity induction in ELG1-luciferase HEK293T cells; HEK293T ELG1-luciferase reporter, luminescence, 16 h; Potency, µM (series often up to 46 µM), actives largely listed as activators; 1.3% of 330,000 active; AID 504466; further: nearly all actives have a fitted effect of over 60% in size
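16 hr compound incubation (37 °C, 5% CO2) of HEK293T cells carrying luciferase-tagged ELG1; luciferase then measured by ONE-Glo luminescence after 30 min at RT.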
Rab9 promoter act: activates the Rab9 promoter | 2.8% of 320,000 active | Huh7 Rab9 promoter-luciferase reporter, luminescence, 24 h | AID 485297 | Potency, µM (doses to about 9.22 µM), usual class: activators; further: nearly all actives have a fitted effect of over 60% in size
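Huh7 reporter line, Rab9 promoter upstream of luciferase. Compound exposure 24 h at 37 °C in reduced-serum medium with 10% FBS. Read-out: luminescence.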
ELG1 DNA repair: ELG1-dependent DNA repair inhibition. HEK293T ELG1-luciferase reporter, luminescence, 16 h; DNA damage induced by 5-fluorouridine. Potency, µM (series often up to 46.1 µM), usual class: inhibitors. 2.3% of 330,000 active. AID 504467; further: nearly all actives have a fitted effect of over 55% in size
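Reporter activity after DNA damage by 5-fluorouridine is monitored. Compound-treated cells incubate 16 hr at 37 °C, then ONE-Glo is added for 30 min before luminescence reading.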
FLuc modulator: counter-screen for miR-21 project: firefly luciferase inhibitors or activators; purified FLuc, Km substrates, luminescence inhibition; Potency, µM (top dose mostly 57.5 µM), most hits filed as inhibitors; 6.9% of 360,000 active; further: nearly all actives have a fitted effect of over 55% in size
Target sequence (P08659 whole entry, looked up): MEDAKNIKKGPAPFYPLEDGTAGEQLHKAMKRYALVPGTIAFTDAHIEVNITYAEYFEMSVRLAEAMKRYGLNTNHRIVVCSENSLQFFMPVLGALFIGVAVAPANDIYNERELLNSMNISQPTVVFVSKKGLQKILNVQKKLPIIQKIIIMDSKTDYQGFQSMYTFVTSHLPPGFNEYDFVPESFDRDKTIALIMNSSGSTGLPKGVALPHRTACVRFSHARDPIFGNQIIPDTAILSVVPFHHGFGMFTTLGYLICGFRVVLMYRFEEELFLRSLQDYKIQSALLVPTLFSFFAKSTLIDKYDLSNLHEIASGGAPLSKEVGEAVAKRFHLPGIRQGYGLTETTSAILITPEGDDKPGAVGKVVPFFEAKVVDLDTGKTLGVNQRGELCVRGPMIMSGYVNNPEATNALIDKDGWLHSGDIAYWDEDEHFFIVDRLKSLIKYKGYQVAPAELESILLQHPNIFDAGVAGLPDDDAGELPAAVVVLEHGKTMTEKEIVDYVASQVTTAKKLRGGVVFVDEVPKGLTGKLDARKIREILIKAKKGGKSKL
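Purified P. pyralis luciferase (10nM final) with 10uM D-luciferin and 10uM ATP (Km levels) in 50mM Tris acetate pH 7.5, 10mM Mg acetate, 0.01% Tween-20, 0.05% BSA; qHTS 6-point titration, ~60 µM downward; luminescence read.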
SMN2 splice enh: enhancers of SMN2 splice variant expression; HEK293 SMN2-luciferase splicing reporter, luminescence, 30-36 h; Potency, µM (highest dose often 46.1 µM), actives largely listed as activators; 2.8% of 210,000 active; further: nearly all actives have a fitted effect of over 55% in size
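HEK293 cells carry an SMN2 […]–luciferase reporter in which exon 7 inclusion puts luciferase in frame. Cells were plated 10-12 h before compound addition, then incubated 30-36 h at 37C. ONE-Glo luminescence was read; sodium butyrate at 4.5 mM final served as control.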
Large screens that a line does not name were inactive. The call rests on the fitted dose curve; in most records, active means well fitted curve in the direction sought with a large enough effect; inconclusive means small, poorly fitted or top-dose-only effect, or another doubt; inactive means no such curve, though single readings can be large; an effect the other way counts as inactive or inconclusive.

CCOC(=O)Cc1csc(NC(=O)CC)n1	none
O=[N+]([O-])c1ccc(C(O)CSC(=S)N2CCCCC2)cc1 (configuration not stated)	NPC1 prom act 2.82µM, ELG1 DNA repair inconclusive, FLuc modulator 16.9µM (no result: SMN2 splice enh)
CCn1c(C)nc2cc(C(=O)N/N=C/c3ccccc3C)ccc21	NPC1 prom act 1.8µM, ELG1 genotox inconclusive, Rab9 promoter act 1.1µM, ELG1 DNA repair inconclusive, FLuc modulator 11µM, SMN2 splice enh 16µM
CCCCCCCCCCCCCCCC(=O)NCCCC(=O)O	none (no result: NPC1 prom act, ELG1 genotox, Rab9 promoter act, ELG1 DNA repair, FLuc modulator)
O=C(COc1ccc(Cl)cc1)Nc1cccc(S(=O)(=O)NCc2ccco2)c1	FLuc modulator 17µM (no result: SMN2 splice enh)
CC(=O)NS(=O)(=O)c1ccc(NC(=O)c2cc(-c3cccs3)nc3ccccc23)cc1	FLuc modulator inconclusive
COc1ccc(C(=O)Nc2ccc(N3CCCC3)cc2)cc1	ELG1 genotox inconclusive, Rab9 promoter act inconclusive, ELG1 DNA repair inconclusive, FLuc modulator 7.6µM
OC(COc1ccccc1)CN1CCOCC1 (configuration not stated)	none
COc1ccc(C(=O)COC(=O)c2cccc(-n3cnnn3)c2)c(OC)c1	NPC1 prom act 4µM, ELG1 genotox inconclusive, Rab9 promoter act 3.5µM, ELG1 DNA repair inconclusive, FLuc modulator 11µM (no result: SMN2 splice enh)
Cc1cc(/C=N/NC(N)=O)c(C)n1-c1ccc(F)cc1	none
O=C(NC1=NCCS1)c1cc(-c2cccnc2)nc2ccccc12	ELG1 DNA repair inconclusive, FLuc modulator inconclusive
COc1ccc2c(c1)CCc1c(C(=O)NC3CCCCC3)noc1-2	NPC1 prom act 1.41µM, ELG1 genotox inconclusive, Rab9 promoter act 1.12µM, ELG1 DNA repair inconclusive, FLuc modulator 1.35µM, SMN2 splice enh 7.08µM
Cn1nc(-c2ccc(C(=O)Nc3ccc(F)cc3)cc2)c2ccccc2c1=O	ELG1 DNA repair 7.3µM
CC(=O)Nc1ccc2c(c1)C(=Nc1ccc(C(=O)O)cc1)c1ccccc1-2	none (no result: NPC1 prom act, ELG1 genotox, Rab9 promoter act, ELG1 DNA repair, FLuc modulator)
O=C(Nc1sc2c(c1C(=O)O)CCCC2)c1ccc(F)cc1	Rab9 promoter act inconclusive, ELG1 DNA repair inconclusive, FLuc modulator 15µM (no result: SMN2 splice enh)
O=C(CSc1nnc(SCc2cccc3ccccc23)s1)c1ccc2c(c1)OCO2	FLuc modulator inconclusive
O=S(=O)(Nc1nc2ccccc2nc1NCc1ccco1)c1ccc(Cl)cc1	none
CCOC(=O)c1c(C)[nH]c(C)c1S(=O)(=O)N1CCCC(C(=O)Nc2cccc(CC)c2)C1 (configuration not stated)	none (no result: NPC1 prom act, ELG1 genotox, Rab9 promoter act, ELG1 DNA repair, SMN2 splice enh)
C[C@H](CO)N1C[C@H](C)[C@@H](CN(C)S(=O)(=O)c2ccc(F)cc2)Oc2ccc(NS(=O)(=O)c3ccc(F)cc3)cc2C1=O	ELG1 DNA repair inconclusive (no result: NPC1 prom act, Rab9 promoter act, FLuc modulator, SMN2 splice enh)
CCc1c(-c2ccccc2)nc2sc3c(c2c1N)CCCC3	Rab9 promoter act inconclusive, FLuc modulator 1.7µM (no result: SMN2 splice enh)
COc1ccc(OC)c(Nc2ncnc3c2cnn3-c2cccc(Cl)c2)c1	none (no result: NPC1 prom act, ELG1 genotox, Rab9 promoter act, ELG1 DNA repair, SMN2 splice enh)
O=C(CCN1C(=O)/C(=C\c2ccccc2)SC1=S)Nc1ccc(C(=O)O)cc1	FLuc modulator inconclusive (no result: SMN2 splice enh)
Cc1ccc(C)c(C2=NNC(=NCc3ccccc3)SC2)c1	ELG1 DNA repair inconclusive
CC(C)Oc1cccc(C(=O)Nc2ccc(CN3CCOCC3)cc2)c1	ELG1 DNA repair inconclusive, FLuc modulator 12µM
C/C(=N\NC(=O)c1ccn(C)n1)c1cccc(NC(=O)c2ccc(C)s2)c1	NPC1 prom act inconclusive, ELG1 DNA repair inconclusive, FLuc modulator 3µM, SMN2 splice enh inconclusive
O=C(Nc1ccc(N2CCN(C(=O)c3ccccc3)CC2)cc1)c1cc2ccccc2o1	ELG1 DNA repair 9.2µM
FC(F)(F)c1ccc(-c2noc(-c3ccccc3Br)n2)cc1	FLuc modulator 11µM (no result: NPC1 prom act, ELG1 genotox, Rab9 promoter act, ELG1 DNA repair, SMN2 splice enh)
CCOC(=O)c1ccc(NC(=O)NCCOCCn2c(=O)oc3ccccc32)cc1	none (no result: NPC1 prom act, ELG1 genotox, Rab9 promoter act, ELG1 DNA repair)
COC(=O)Nc1ccc2c(c1)ncn2C1CCCCC1	ELG1 DNA repair inconclusive, FLuc modulator 17µM
CCOc1ccccc1C(=O)Nc1ccc(S(=O)(=O)Nc2onc(C)c2C)cc1	FLuc modulator inconclusive (no result: NPC1 prom act, ELG1 genotox, Rab9 promoter act, ELG1 DNA repair)
Cc1cc(C(=O)OCC(=O)c2ccc(Br)s2)no1	ELG1 DNA repair inconclusive, FLuc modulator 9.5µM
Nc1nn(-c2ccccc2)c2ccc([N+](=O)[O-])cc12	ELG1 DNA repair inconclusive, FLuc modulator 16.9µM (no result: SMN2 splice enh)
Cc1cc2nc(-c3ccc(SCc4ccccc4C#N)nc3)[nH]c2cc1C	ELG1 genotox inconclusive, Rab9 promoter act inconclusive, ELG1 DNA repair inconclusive, FLuc modulator 9.53µM, SMN2 splice enh 11.2µM
Cc1ccc(S(=O)(=O)c2cn(Cc3ccccc3Cl)c3ccc(F)cc3c2=O)cc1	none (no result: NPC1 prom act, ELG1 genotox, Rab9 promoter act, ELG1 DNA repair)
COc1ccc(CN2C(=NC(=O)CCc3ccccc3)SC3CS(=O)(=O)CC32)cc1 (configuration not stated)	none (no result: SMN2 splice enh)
CCCCn1c(SCc2nc3ccccc3s2)nc2cc(S(N)(=O)=O)ccc21	ELG1 DNA repair 18µM, FLuc modulator inconclusive
Cc1ccccc1C(=O)NNc1ncnc2c1cnn2-c1cccc(Cl)c1	none (no result: NPC1 prom act, ELG1 genotox, Rab9 promoter act, ELG1 DNA repair, SMN2 splice enh)
Cc1cc(C)c(CSc2nnc(C)n3c2cc2occc23)c(C)c1	none (no result: NPC1 prom act, ELG1 genotox, Rab9 promoter act, ELG1 DNA repair, SMN2 splice enh)
CSc1ccc(C2Nc3cccc4cccc(c34)N2)cc1	NPC1 prom act inconclusive, FLuc modulator 21µM (no result: SMN2 splice enh)
O=C(CSc1ncccc1C(=O)O)c1ccc2ccccc2c1	NPC1 prom act inconclusive, Rab9 promoter act inconclusive, ELG1 DNA repair inconclusive, FLuc modulator 9.53µM, SMN2 splice enh inconclusive
